Source: PubChem BioAssay
TrxR1 inh: qHTS Assay for Inhibitors of Mammalian Selenoprotein Thioredoxin Reductase 1 (TrxR1): qHTS; Thioredoxin reductase 1, cytoplasmic (Rattus norvegicus), O89049; recombinant rTrxR1, NADPH fluorescence consumption, selenite substrate; Potency, µM (titrated, usually from 114 µM), for inactives: top-dose activity change, negative = inhibition, hits mostly inhibitors; 1% of 390,000 active; note: % is set by controls: 0 for no effect and ±100 for the full control effect; nearly all actives have a fitted effect of over 65% in size
Target sequence (O89049 whole entry, looked up): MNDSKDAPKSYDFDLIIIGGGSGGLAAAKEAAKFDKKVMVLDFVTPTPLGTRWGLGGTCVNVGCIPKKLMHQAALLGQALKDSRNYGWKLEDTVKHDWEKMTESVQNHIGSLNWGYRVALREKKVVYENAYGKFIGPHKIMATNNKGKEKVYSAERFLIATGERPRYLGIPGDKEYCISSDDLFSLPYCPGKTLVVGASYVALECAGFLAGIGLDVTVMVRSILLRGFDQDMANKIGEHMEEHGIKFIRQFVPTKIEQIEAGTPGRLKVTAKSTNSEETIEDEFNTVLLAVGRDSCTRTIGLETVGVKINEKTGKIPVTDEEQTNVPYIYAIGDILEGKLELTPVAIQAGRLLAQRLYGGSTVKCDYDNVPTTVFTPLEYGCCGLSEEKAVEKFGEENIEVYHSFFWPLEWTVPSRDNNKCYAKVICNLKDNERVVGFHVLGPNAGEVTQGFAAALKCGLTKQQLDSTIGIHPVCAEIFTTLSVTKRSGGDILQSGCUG
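Rat TrxR1 (90 nM in the dispensed reagent) was pre-reduced with 400 uM NADPH for 5 min at room temperature, then incubated with compound for 15 min. After 400 uM selenite was added, NADPH fluorescence (Ex 340/Em 450 nm) was followed for 8 min.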
A549 viability: Nrf2 qHTS screen for inhibitors: counterscreen for cytotoxicity. Potency, µM (highest dose often 46 µM), for inactives: at the highest dose activity change, negative = cytotoxicity, usual class: inhibitors. 0.16% of 390,000 active. AID 504648, 2011. A549 ARE-Fluc cells, CellTiter-Fluor viability, 18-24 h; note: % is set by controls: 0 for no effect and ±100 for the full control effect
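A549 ARE_Fluc cells in 5% FBS OPTI-MEM were exposed to compounds in concentration-response for 18-24 h at 37 deg C. Viability was read by CellTiter-Fluor fluorescence (Ex 405/Em 525) after 30 min, before the luciferase read.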
IDH1 R132H inh: qHTS for Inhibitors of mutant isocitrate dehydrogenase 1 (IDH1): qHTS; 0.093% of 390,000 active; IDH1-R132H enzyme, NADPH consumption, diaphorase/resazurin fluorescence; Isocitrate dehydrogenase [NADP] cytoplasmic (Homo sapiens), O75874; Potency, µM (highest dose often 76.6 µM), for the others: at the top dose activity change, negative = inhibition, actives largely listed as inhibitors; note: % is set by controls: 0 for no effect and ±100 for the full control effect; nearly all actives have a fitted effect of over 65% in size
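IDH1-R132H (0.5 ug/mL dispensed) in pH 7.5 Tris buffer was preincubated 30 min with compound, then given a substrate mix of 0.016 mM NADPH and 2 mM alpha-KG for 80 min at room temperature; remaining NADPH was read by diaphorase/resazurin fluorescence.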
Mito fusion act: qHTS Assay for Small Molecule Inhibitors of Mitochondrial Division or Activators of Mitochondrial Fusion; S. cerevisiae fusion-defective mutant growth rescue, CellTiterGlo 48 h; Potency, µM (highest dose often 46.1 µM), inactives show at the highest dose growth rescue (activation), most hits filed as activators; AID 485298, 2010; 0.23% of 320,000 active; note: % of control where 0% means no effect; nearly all actives have a fitted effect of over 45% in size
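Compounds are tested for their ability to restore growth of mitochondrial fusion-defective yeast strains at non-permissive 37C in YPEG medium over 48 hours. Viability is quantified by luciferase luminescence.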
TrxR1 substrate: qHTS Assay for Substrates of Mammalian Selenoprotein Thioredoxin Reductase 1 (TrxR1): qHTS. Thioredoxin reductase 1, cytoplasmic (Rattus norvegicus), O89049. purified TrxR1 substrate turnover, NADPH consumption readout. Potency, µM (titrated, usually from 114 µM), for inactives: top-dose activity change, negative = substrate turnover. 0.01% of 390,000 active; note: % is set by controls: 0 for no effect and ±100 for the full control effect; nearly all actives have a fitted effect of over 50% in size
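Rat TrxR1, dispensed at 90 nM, was prereduced with 400 uM NADPH (final) for 5 min at ~22 deg C, then incubated with compound 15 min before 400 uM selenite. A first-read NADPH fluorescence drop versus no-compound background flagged substrates.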
Nrf2 inh: Nrf2 qHTS screen for inhibitors. A549 ARE-Fluc reporter, luciferase luminescence, 18-24 h. 2.1% of 360,000 active. Potency, µM (doses to about 46 µM), for inactives: top-dose activity change, negative = inhibition, actives largely listed as inhibitors; note: % is set by controls: 0 for no effect and ±100 for the full control effect; nearly all actives have a fitted effect of over 60% in size
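Nrf2 function is reported as luminescence of an ARE-controlled luciferase in A549 cells. Compounds were tested at several concentrations, and a CellTiter-Fluor read on the same wells flagged cytotoxicity.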
Numbers without * were called inactive; ? = inconclusive; / = not tested or not shown; [ ] = dose if it differs, or a comment. Compounds with a hit are over-represented: about 3.1% of the library has one in this group of screens. Calls come from the whole dose curve; as a rule, active = well fitted curve in the direction sought with a large enough effect; inconclusive = small, poorly fitted or top-dose-only effect, or another doubt; inactive = no such curve, though single readings can be large; an effect the other way counts as inactive or inconclusive. Potency is the fitted concentration of half-maximal effect.

SMILES | TrxR1 inh | A549 viability | IDH1 R132H inh | Mito fusion act | TrxR1 substrate | Nrf2 inh
O=S(=O)(c1ccc2ncccc2c1)N1CCN(c2nc(-c3cccs3)nc3ccccc23)CC1 | 9% | -14% | / | / | 4% | ?
CC1=CC(=NOC(=O)c2cccc([N+](=O)[O-])c2)C=C(C)C1=O | 10µM* | -18% | 1% | 4% | -1% | -6%
CCCN1CCN(CCCNC(=S)Nc2ccc3nc(N4CCN(CC)CC4)cc(C)c3c2)CC1 | -35% | ? | -7% | -1% | -2% | 16%
CCc1nnc(NC(=O)C(NC(=O)c2ccccc2Cl)C(C)C)s1 (stereo not drawn) | 18%[57.1 µM] | 1% | -7% | -5% | -3%[57.1 µM] | 1%
O=[N+]([O-])c1ccc(O/N=[N+](\[O-])N2CCCCC2)c([N+](=O)[O-])c1 | 22µM* | / | / | / | -11% | /
CN1c2ccc(Cl)cc2-c2nc(SCC(=O)NCc3ccccc3)ncc2S1(=O)=O | 17%[57.1 µM] | -6% | -10% | / | 10%[57.1 µM] | ?
Cc1noc(C)c1COc1ccccc1C(=O)N1CCN(c2cccc(Cl)c2)CC1 | 16% | -3% | 2% | 19% | 2% | -9%
CC1(C(=O)N2CCN(c3ccc([N+](=O)[O-])cc3)CC2)CC1(Cl)Cl (stereo not drawn) | 4% | -25% | 6% | 10% | -11% | 18µM*
Cc1nn(-c2ccccc2)c(C)c1/C=N/NC(=O)c1cc(C23CC4CC(CC(C4)C2)C3)[nH]n1 | 3%[57.1 µM] | ? | -1% | ? | -4% | 13µM*
CN(C)c1ccc(/C=C/c2ccc3cc(F)ccc3n2)cc1 | -2% | / | / | / | 8% | /
CC(=O)Oc1cccc2c1C(=O)c1c(OC(C)=O)cc(C(=O)O)cc1C2=O | -14% | 21µM* | ? | 1% | -10% | ?
CC1CCC(C(=O)NC(C(=O)OCC(=O)c2ccccc2)C(C)C)CC1 (stereo not drawn) | 13% | -12% | 10% | / | 3% | 16µM*
FC(F)(F)c1nc(-c2cccnc2)ncc1-c1nnnn1-c1ccccc1 | -9% | -2% | 3% | 6% | -9% | -39%
Cc1cc(=O)c2c(o1)C(=O)c1occc1C2=O | 32µM* | -12% | 15% | / | -11% | ?
S=C(NCCCN1CCOCC1)N1CCN(c2nc(-c3ccc(Cl)cc3)cs2)CC1 | 11% | ? | 10% | 6% | 2% | 13µM*
Cc1cc2c(s1)c1cnn(Cc3c(F)ccc(C)c3Cl)c(=O)c1n2C | / | -2% | / | / | / | 13%
O=[N+]([O-])c1ccccc1S(=O)(=O)NCc1ccco1 | 1% | -2% | 3% | -1% | -1% | -9%
O=C(Nc1ccccc1C(=O)N1CCCCC1)c1nsc2ccccc12 | 11%[57.1 µM] | 8% | 24% | / | 4%[57.1 µM] | /
CCOc1ccc(CC(=O)NCc2ccc3c(c2)CCN3C(=O)c2ccccc2)cc1OCC | 3%[57.1 µM] | -2% | -18% | / | -3%[57.1 µM] | /
CCCNC(=O)Cn1nc(C)c2c(C)n(-c3ccccc3)nc2c1=O | 34%[57.1 µM] | 11% | 17% | / | 7%[57.1 µM] | /
Nc1nc(N)c(Cc2ccc(Cl)cc2Cl)c(N)n1 | 12% | -14% | 0% | -13% | 0% | 18µM*
